# Data published in PubChem BioAssay (EPA / NIEHS).
# Activity calls are given as the source filed them. Rule for the calls: active = hit-call score of the fitted dose curve at least 0.9, where 1 is the maximum; inactive = score below 0.9.
# Assay: CEETOX_H295R_CORTISOL_noMTC: CeeTox H295R High-throughput Steroidogenesis Assay for Cortisol, maximum tolerated concentration (MTC) filtered results only (AID 2283916)
# Settings: actives raise or lower the signal
# How it was run: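 Cortisol secretion measured by LC-MS/MS after 48 h chemical treatment (final 0.1% DMSO) of forskolin-primed (10 uM, 48 h) H295R cells; gain or loss fitted relative to DMSO, without maximum-tolerated-concentration filtering.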
row,Compound,outcome
1,CC=Cc1ccc(OC)c(OC)c1,inactive
2,C=C[Si]1(C)O[Si](C)(C=C)O[Si](C)(C=C)O[Si](C)(C=C)O1 (stereo not drawn),inactive
3,COc1ccc(OC)c(N=Nc2c(O)ccc3ccccc23)c1,inactive
